Results reported in PubChem BioAssay AID624094 (National Center for Advancing Translational Sciences (NCATS), 2012).
Inconclusive results are not listed. Active and inactive are the calls of the source. Calls follow the shape of the dose curve; as a rule, active = well fitted inhibition curve with a large enough effect; inconclusive = small, poorly fitted or top-dose-only effect; inactive = flat fitted curve, though single readings scatter.

Molecular target: Dual specificity protein kinase CLK4 (Homo sapiens) (UniProt Q9HAZ1)
Sequence (Q9HAZ1 whole entry, looked up): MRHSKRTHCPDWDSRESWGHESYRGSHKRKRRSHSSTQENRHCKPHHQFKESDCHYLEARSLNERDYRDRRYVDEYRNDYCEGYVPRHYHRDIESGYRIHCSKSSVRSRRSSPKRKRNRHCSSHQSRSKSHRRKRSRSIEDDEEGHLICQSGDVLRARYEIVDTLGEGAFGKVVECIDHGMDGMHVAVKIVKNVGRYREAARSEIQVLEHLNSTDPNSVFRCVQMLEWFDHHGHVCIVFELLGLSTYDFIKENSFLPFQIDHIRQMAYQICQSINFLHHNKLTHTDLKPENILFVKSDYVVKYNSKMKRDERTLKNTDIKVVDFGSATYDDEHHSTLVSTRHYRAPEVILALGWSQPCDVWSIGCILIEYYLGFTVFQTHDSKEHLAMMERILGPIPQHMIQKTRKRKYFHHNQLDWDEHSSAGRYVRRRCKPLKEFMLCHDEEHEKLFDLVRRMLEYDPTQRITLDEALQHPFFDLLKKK
Assay: Confirmation Assay for Inhibitors of Clk4 (Kinase-Glo Assay): KU probe
Conditions: recombinant Clk4, Kinase-Glo ATP luminescence
Protocol: NIH Molecular Libraries Probe Production Centers Network [MLPCN] NIH Chemical Genomics Center [NCGC] MLPCN Grant: 1R03MH084827-01 Assay Submitter (PI): Tom Misteli NCGC Assay Overview: Clk4 (Invitrogen, cat# PV3839) was assayed using ATP and the RS repeat peptide (AnaSpec cat # 61722) as substrates. Following the Clk4 reaction, the remaining ATP levels were detected using Promega Kinase-Glo technology wherein the remaining ATP from the kinase reaction is detected using Ultra-Glo luciferase and D-luciferin which generates a bioluminescence signal from the ATP.
NCGC Assay Protocol Summary: Two uL/well of substrate-buffer solution (100 uM RS peptide, 1 uM ATP, 25 mM Tris pH7.5, 10 mM MgCl2, 0.5 mM EGTA, 2.5 mM DTT, 0.01% Triton X-100 final concentration) was dispensed into 1536-well, assay plates (Greiner, solid white medium-binding plates) with Aurora Discovery BioRAPTR Flying Reagent Dispenser (FRD; Beckton-Dickenson). Using a Kalypsys pin tool equipped with a 1536-pin tool, 23 nL of compound solution was transferred to the assay plate. […] Luminescence was detected with the ViewLux plate reader (Perkin Elmer, Waltham, MA) after 5 min incubation using a 5 second exposure time and 2x binning.

**Q.** Which Potency does the source give for `Cc1cc(CNc2ccnc(-c3ccc4c(c3)OCO4)n2)cnc1F` here?
**A.** 9.23 µM (active)

**Q.** `Clc1ccc(CNc2ccnc(-c3ccc4c(c3)OCO4)n2)cn1` was tested. Which Potency did it give?
**A.** 29.2 µM (active)
